According to the supplement of paper PMC3334620:
In all, about 33,000 sequences were measured (“E-score (-0.5 to 0.5)”: median about -0.04, highest 2% from about 0.36 on). This is one part of a sample in which the highest values are shown more often than they occur.

Target: T1, Hmlalpha2 (UniProt P0CY09)
T1 sequence: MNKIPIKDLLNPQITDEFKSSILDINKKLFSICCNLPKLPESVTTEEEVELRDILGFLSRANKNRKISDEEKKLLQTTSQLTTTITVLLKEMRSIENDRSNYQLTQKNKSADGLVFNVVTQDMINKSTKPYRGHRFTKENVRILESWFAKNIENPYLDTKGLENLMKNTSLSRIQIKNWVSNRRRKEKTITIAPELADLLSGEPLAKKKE
Experiment: PBM E-score (8-mer binding enrichment) (E-score (-0.5 to 0.5)); higher = stronger / more preferred TF binding
Conditions: protein concentration: 200 nM; construct: GST-full length
Outline: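 Universal all-10-mer Agilent arrays, double-stranded by primer extension on fresh or once-stripped slides, were probed with about 100-200 nM GST-tagged yeast transcription factors made by PURExpress. Fluorescent anti-GST detected bound protein, and masliner normalised the scans. E-scores from the Universal PBM Analysis Suite were given to each ungapped eight-base word pooled with its reverse complement.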

Sequence	PBM E-score
TAATATTA	0.379
CAAGATAG	-0.0379
ACCACGGT	-0.134
AGAGCTCC	-0.252
ATACGGTG	-0.0688
GAATCTTA	-0.127
AGGGGAGC	-0.33
TTGTACAA	0.442
ACACATGA	0.304
TCGTTTAA	0.293
CCAAGTGC	-0.171
ACATGACG	0.379
ACCAGCAC	-0.0704
ACGTTAGA	0.146
AGTCAACA	0.269
GCGTAATA	0.373
CGTCCCCA	-0.224
CTTGAAAC	-0.111
CCCTTGGC	-0.35
TCCATGAA	0.043
CAATGTAC	0.217
CACACGCG	0.264
AAATGCAG	-0.012
AGTAGTGC	-0.153
CCATATTA	0.063

Sequence	PBM E-score
AACATGGG	0.415
AATTACTA	0.257
GAAAGTTC	-0.218
CTTTACCA	0.0599
TCACACAA	0.23
ACTGTGTG	0.128
CCGAATGC	-0.125
GAGGGAAC	-0.165
CATGTAGG	0.407
GCATGTAA	0.485
ATGAAACC	0.0645
ACCGAGGC	-0.359
GCCTGTTA	0.139
GCCTCTGA	-0.251
AACACGCG	0.406
ATCACACC	-0.0635
ATGCGAAT	-0.0339
TTGTAAAA	0.392
AGTTGAAA	0.0609
CGTTTAAG	-0.102
ATCCACAT	0.158
CCACCAGG	-0.268
AATAAGCC	-0.212
CCATGCGG	-0.12
GCGACTCA	-0.134

Sequence	PBM E-score
TGTATAAA	0.342
ATACACAA	0.42
GCATTGAC	0.0683
ATGTTAGC	0.342
ACGTGTGA	0.229
CTGTAAGA	0.0715
CCAGTGAC	-0.125
ATACATGA	0.465
ACATGGCG	0.324
AGGCACGC	-0.188
ACATGTGC	0.352
CTTGTACC	0.0814
GATTACAC	0.483
ACTATGTG	0.108
GATGTGGA	-0.0421
TAAACACA	0.379
CGCGTTAA	0.427
CATGTCAG	0.314
ACCCCCGA	-0.0909
CCAACCTC	-0.128
ACAATTTA	0.173
GATTTAGA	-0.00065
AAACCGAG	-0.204
CAACCACG	0.111
AATCGGGG	-0.203

Sequence	PBM E-score
CCATGAAC	-0.0422
CAGCGACG	-0.0401
ATCACGGA	-0.189
ATCTTCTA	-0.0325
ATAACACC	0.259
GCATGAAC	0.104
ATGTATTC	0.443
TATAACGA	0.176
GGCAAAGA	-0.0294
AACGTGTG	0.233
CGCCTGGC	-0.0832
GGTTAAAA	0.28
AAACACGA	0.383
ACGACCCA	-0.0906
TCACAGCA	0.0289
CAACGGTC	-0.0538
GACACGCA	0.301
ATGTGAAT	0.297
ATCTCGGA	-0.115
ACGTATTG	0.292
CCTCTTCG	-0.127
AGCAAGTC	-0.0673
ACGTGTAT	0.402
CTTTTATA	0.0262
CCCTCGCC	-0.357

Sequence	PBM E-score
CCTGTTAC	0.176
AATCCGTG	-0.129
AGCACGCT	0.00597
AGTACATG	0.415
AACGAACC	0.036
CATCAACC	0.0266
GCGTAGAA	0.313
TACGTCGA	0.0708
CAACAAGA	0.225
ATAACACG	0.461
CATTAACA	0.409
CAGATACC	-0.251
GAGTAAAA	0.237
AGGTGTTA	0.256
GTCGTGGA	-0.154
GGAAAGTA	-0.136
ATGGGACG	-0.19
CGAATATA	-0.00331
ATGTATCG	0.323
ATTAACGC	0.372
CGCTTGCA	-0.0244
CATGTTGC	0.334
AATTTCAC	0.0769
AACATGCT	0.396
AGGCATTC	-0.265

Sequence	PBM E-score
TCCGCCGA	-0.0873
CTTTGTAA	0.414
AGGAGTGG	-0.145
AGACGACG	-0.129
TGCTGTAA	0.17
CGTGCAAA	0.172
CAGCACCG	-0.189
GTACGAAC	0.152
GCGCGTTA	0.372
ATCTACGA	0.014
AACACATC	0.291
GTTAAAAA	0.369
ATATACAG	0.131
GATGTCGA	0.126
AGATGTAA	0.382
AACACGGC	0.359
ATTACAAG	0.466
AGAAAGTG	-0.223
GATTTTGA	0.12
GATGAGCC	-0.213
ATTGAGCA	0.0182
AACGCGTA	0.359
CTACACCC	0.0904
CGTGTGTA	0.413
AATACGTG	0.383

Sequence	PBM E-score
ACGTAAAT	0.376
CGTAGAAA	0.31
ATTAACCC	0.0714
GTTTTTAA	0.279
GCCACCGC	-0.33
CCTTACAC	0.334
GTAAAAAC	0.385
CACCTATC	-0.0688
ACACGCTG	0.355
GCACGGAC	-0.0335
CCACGACC	-0.0888
CGTACATA	0.363
AAGCGGGG	-0.0783
ACACAACA	0.381
GTATACAA	0.291
CGAGCATA	-0.325
ATGTATGA	0.296
GTGTAATA	0.456
CCTGTAAA	0.328
GCTTAGAA	-0.00669
GTGTATGA	0.262
TACTGTCA	-0.0966
